# Rows were chosen to be rich in hits. Some 4.3% of all compounds tested hit in one or more screens of this group.
# KKLEB tox: cytotoxicity in KKLEB CF airway cells, primary screen, cytotoxicity control for CF NF-kB inhibitor project, cell-based, uHTS, fluorescence assay plates; KKLEB CF airway cells viability, ATPlite luminescence, overnight; stronger effect = lower value; cells stimulated with P. aeruginosa culture filtrate; activity change (cytotoxicity), % at 5 µM; 360,000 compounds, 0.36% hits; AID 602141, 2011;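 active means corrected activity change at or below -50% at 5 µM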
# MITF TRPM1 inh: inhibitors of MITF-dependent TRPM1 promoter reporter, primary screen, cell-based, SK-MEL-5, single point, luciferase; SK-MEL-5 TRPM1 promoter luciferase, 24 h; inhibition, % at 12.5 µM; 330,000 compounds, 0.83% hits;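 active means mean inhibition across replicates of 60% or more, whatever share of single replicates reaches that level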
# Peg3 prom inh: Peg3 promoter-driven luciferase inhibitors, primary screen, cell-based, HeLa, luciferase luminescence. inhibition, % at 20 µM. AID 588405, 2011. 360,000 compounds, 1.7% hits. HeLa PEG-Prom luciferase reporter, overnight;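 active means inhibition of at least 50% at 20 µM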
# CHOP inh: inhibitors of CHOP promoter induction, primary screen, cell-based, unfolded protein response, luciferase reporter; inhibition, % at 10 µM; 220,000 compounds, 3.8% hits; CHO-K1 CHOP-promoter luciferase, tunicamycin-induced, 15-18 h;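 active means compounds that reduced the stress-induced luciferase reporter signal by more than about 70% of percent inhibition, limit read from the data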;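 further: 0% = tunicamycin plus vehicle and 100% = wells without tunicamycin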
# CF NFkB block: inhibitors of PAF-induced NF-kB signaling, primary screen, cell-based, GFP fluorescence, uHTS. KKLEB NF-kB-GFP reporter, GFP fluorescence overnight. inhibition, % at 5 µM. 360,000 compounds, 0.86% hits;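 active means at least 50% inhibition at 5 µM, scaled per plate between neutral and stimulator controls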;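 further: PAF is a Pseudomonas aeruginosa culture filtrate used as stimulus; plate controls were PAF-stimulated DMSO wells for no effect and unstimulated DMSO wells for full effect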
# HIF-2a block: HIF-2a reporter inhibitors, primary screen, luminescence, 786-0 RCC cells. 786-0 RCC cells HIF-2a reporter, luciferase luminescence, overnight. inhibition, % at 18.8 µM. 360,000 compounds, 0.72% hits. AID 624352, 2012;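 active means inhibition of the luminescence signal of 40% or more relative to plate controls, in a single-dose primary screen at 18.75 µM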
# CHOP confirm: retest of CHOP induction inhibitors, confirmation, cell-based; shares compounds with CHOP inh; 2,100 compounds, 45% hits; CHO-CHOP promoter luciferase reporter, tunicamycin-induced, luminescence; inhibition, % at 10 µM;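 active means mean of three repeat readings of reporter signal inhibition above a set limit, cut at about 70% in these data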;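 further: 0% = tunicamycin plus vehicle and 100% = wells lacking tunicamycin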
# * hit, by the source's call; . = no result shown; ! = a repeat was not active.
SMILES,KKLEB tox,MITF TRPM1 inh,Peg3 prom inh,CHOP inh,CF NFkB block,HIF-2a block,CHOP confirm
Cc1c(NC(=O)c2ccc(CC(C)C)o2)c(=O)n(-c2ccccc2)n1C,5.2,8.6,1.2,.,5.6,10.0,.
COc1ccc(/C=c2\sc3nc(-c4ccccc4OC)nn3c2=O)c(OC)c1,10.3,28.2,20.0,102.2*,-4.4,18.8,21.2
O=S(=O)(Nc1ccc(-c2csc(-c3ccccc3)n2)cc1)c1ccc(F)cc1,6.6,-1.9,4.1,104.8*,3.4,-28.3,36.2
CC1(C)CC(=O)C(=Cc2cn(-c3ccccc3)nc2-c2ccc(Cl)cc2)C(=O)C1,1.2,-11.9,33.4,104.7*,-14.2,-58.9,68.3
CCCCC[C@@H]1[C@H]2[C@H]3C(=O)N(c4ccccc4)C(=O)[C@H]3CC(=O)[C@H]2[C@H](c2ccccc2)N1S(=O)(=O)c1ccc(C)cc1,3.9,.,3.7,.,5.3,-1.9,.
COc1ccc(CNc2ncc(-c3ccc(Br)cc3)n2C)cc1OC,11.2,3.6,2.3,.,-28.3,16.2,.
CCOc1ccccc1/C=C/c1onc(C)c1S(=O)(=O)N1CCC(C(=O)N2CCCCCC2)CC1,-19.9,25.5,3.0,.,-19.5,-2.4,.
O=C(CNc1cccc(C(F)(F)F)c1)N/N=C/c1cccc(Br)c1,7.9,8.0,5.2,99.0*,-13.3,-16.6,107.7*
Cc1cc(-c2[nH]nc3c2C(c2ccc(Cl)cc2)C(C#N)=C(N)O3)c(C)s1 (stereo not given),5.0,2.6,-9.8,103.3*,-8.9,5.9,104.1*
Cc1cncn1CCc1nc2c3ccccc3nc(SCC(=O)Nc3cccc(Cl)c3)n2n1,-27.5,-3.1,29.3,31.5,-10.4,14.0,.
COc1cccc(/C=C/C(=O)c2ccc3c(c2)OCO3)c1OC,-15.7,.,-219.3,.,5.5,-198.1,.
COc1ccc(N(CCCN2C(=O)c3cccc4cccc(c34)C2=O)C(=O)c2cccnc2)cc1,-15.4,13.8,38.1,-5.0,18.8,9.6,.
CC(C)C[C@H](NC(=O)OC(C)(C)C)c1nnc(SCC(=O)Nc2ccc(Br)cc2)o1,-12.6,7.6,9.2,99.7*,7.5,5.4,132.3*
Cc1noc(C)c1C(=O)N1CCC1(C)C(=O)NS(=O)(=O)c1cccs1 (stereo not given),-3.9,.,-0.3,.,4.1,10.7,.
COc1ccc(/C=C2\SC(=N)N(c3ccc(F)cc3)C2=O)cc1OC,-21.7,-7.9,24.9,102.4*,35.3,-6.8,-72.6
Cc1ccc2nc(-c3cc(-c4ccccc4)no3)cn2c1,-5.5,30.8,11.2,105.0*,-4.2,-31.5,73.9*
CCOc1ccc2nc(NC(=O)CSc3nnnn3C3CCCCC3)sc2c1,2.8,-14.8,-47.7,107.1*,-6.5,-173.2,110.4*
CN1C(C)(C)CC(O)(C(=O)O)CC1(C)C,-28.4,.,6.6,.,3.0,7.4,.
COc1ccc(N2CCN(C(=O)COC(=O)c3cccc(S(=O)(=O)Nc4cccc(C)c4)c3)CC2)cc1,8.8,40.2,1.5,.,-12.5,20.7,.
COc1cc(OC)cc(C(=O)N[C@H](C(=O)Nc2nc(-c3ccc(OC)c(OC)c3)cs2)C(C)C)c1,1.3,-1.9,30.8,100.7*,8.8,10.1,55.8
COc1ccc(Cl)cc1-c1n[nH]c(=S)n1C1CCCCC1,-4.6,16.8,5.7,30.2,0.3,11.7,.
CCOc1cc(C(=O)CSc2nnc(CNc3ccc(Cl)cc3)o2)ccc1NC(=O)CC,2.1,85.4*,66.4*,105.1*,4.9,3.0,112.4*
Nc1cc(Cl)ccc1Oc1ccc(Cl)cc1,-12.8,-14.9,-209.0,96.1*,-14.1,-88.7,134.1*
COc1ccc(O)c(C(=O)CC(=O)c2ccc(F)cc2)c1,-31.0,18.9,-12.7,103.4*,-11.5,10.1,68.4
Cn1c(SCCC#N)nnc1-c1ccc(F)cc1,-8.5,0.9,6.2,15.3,-6.3,16.6,.
SMILES,KKLEB tox,MITF TRPM1 inh,Peg3 prom inh,CHOP inh,CF NFkB block,HIF-2a block,CHOP confirm
Clc1ccc2c(NNc3ccccc3Cl)ccnc2c1,-3.3,5.5,-17.6,46.7,3.9,-10.8,.
CCOc1ccc2nc(NC(=O)CSc3nc4c(c(=O)n(C)c(=O)n4C)n3C(C)C)sc2c1,2.3,-13.6,35.3,105.4*,8.6,-57.5,84.4*
COc1ccc([N+](=O)[O-])cc1NS(=O)(=O)c1ccc(Cl)c(C(=O)Nc2sc3c(c2C#N)CCCCC3)c1,.,.,.,105.0*,.,.,52.0
Cc1c(Br)c([N+](=O)[O-])nn1CC(=O)Nc1ccc(C(C)C)cc1,-1.6,-3.1,0.4,96.5*,0.2,18.4,13.0
CCN(c1ccccc1)c1nc(Cl)nc2c1cnn2C,-20.8,9.1,17.1,.,43.2,5.8,.
Cc1cc(Br)ccc1NC(=O)c1sc2ncnc(N3CCN(c4ccccn4)CC3)c2c1C,-1.5,-2.9,22.7,.,12.1,-16.6,.
O=C(Nc1ccc(Cl)c(C(F)(F)F)c1)NC1CC2CCCC(C1)N2Cc1ccccc1 (stereo not given),.,.,.,101.4*,.,.,97.7*
Cn1c(=O)n(Cc2ccc(Cl)cc2)c(=O)c2c1nc1n2CCN1Cc1ccco1,-8.2,22.9,34.1,22.5,-1.6,27.5,.
O=C1CCCN1c1ccc(S(=O)(=O)NCCOc2ccccc2)cc1,5.5,15.9,24.9,17.2,-6.5,9.4,.
O=C(Cc1ccc(S(=O)(=O)N2CCOCC2)s1)NCCOc1ccccc1,-7.9,1.4,7.5,.,10.2,-0.2,.
C=CCNC(=S)Nc1cc(S(=O)(=O)N2CCOCC2)ccc1-n1cncn1,7.3,8.7,14.6,7.5,-2.0,9.1,.
CCCCCCNC(=O)CC(c1ccccc1)c1cc(Br)ccc1O (stereo not given),17.8,17.7,38.5,100.8*,13.2,29.4,111.8*
Cc1n[nH]c(C)c1CCc1nc2c3ccccc3nc(SCC(=O)Nc3ccccc3F)n2n1,-9.8,41.6,20.0,98.4*,12.8,17.9,-15.6
CC(NS(=O)(=O)c1cc(C(F)(F)F)ccc1Cl)C(=O)N(C)C1CCN(C)CC1 (stereo not given),-6.0,.,-7.2,.,2.4,5.9,.
CC1CC(C)CN(S(=O)(=O)c2ccc3c(c2)oc(=O)n3CC(=O)N(C)Cc2ccccc2)C1 (stereo not given),-12.9,7.2,14.1,.,2.0,7.1,.
O=c1c(-c2cccs2)nc2ccccc2n1C(c1ccccn1)c1nc2ccccc2[nH]1 (stereo not given),.,.,.,.,.,-110.4,.
CCOC(=O)c1sc(NC(=O)Nc2ccccc2F)nc1C,-34.6,-9.6,-28.3,101.6*,11.3,-6.1,43.9
